The text below walks through data of ChEMBL document CHEMBL3988442, “University of Dundee, Small-Polar-MMV Screening Library” (2021).

Common to all, as to parameters: scale not given: direction of the effect not stated beside the values
The target in assay [1] is Protein translocase subunit SecA (Escherichia coli (strain K12)) (UniProt P10408). Put plainly: Assay to Identify E. coli SecA ATPase Inhibitors. The assay is classed as functional. Particulars: 30 µM.
Assay [2] has as its target T1, Ubiquitin-activating enzyme e1, putative (Leishmania donovani (strain BPK282A1)) (UniProt E9BSI1).
T1 sequence (whole entry): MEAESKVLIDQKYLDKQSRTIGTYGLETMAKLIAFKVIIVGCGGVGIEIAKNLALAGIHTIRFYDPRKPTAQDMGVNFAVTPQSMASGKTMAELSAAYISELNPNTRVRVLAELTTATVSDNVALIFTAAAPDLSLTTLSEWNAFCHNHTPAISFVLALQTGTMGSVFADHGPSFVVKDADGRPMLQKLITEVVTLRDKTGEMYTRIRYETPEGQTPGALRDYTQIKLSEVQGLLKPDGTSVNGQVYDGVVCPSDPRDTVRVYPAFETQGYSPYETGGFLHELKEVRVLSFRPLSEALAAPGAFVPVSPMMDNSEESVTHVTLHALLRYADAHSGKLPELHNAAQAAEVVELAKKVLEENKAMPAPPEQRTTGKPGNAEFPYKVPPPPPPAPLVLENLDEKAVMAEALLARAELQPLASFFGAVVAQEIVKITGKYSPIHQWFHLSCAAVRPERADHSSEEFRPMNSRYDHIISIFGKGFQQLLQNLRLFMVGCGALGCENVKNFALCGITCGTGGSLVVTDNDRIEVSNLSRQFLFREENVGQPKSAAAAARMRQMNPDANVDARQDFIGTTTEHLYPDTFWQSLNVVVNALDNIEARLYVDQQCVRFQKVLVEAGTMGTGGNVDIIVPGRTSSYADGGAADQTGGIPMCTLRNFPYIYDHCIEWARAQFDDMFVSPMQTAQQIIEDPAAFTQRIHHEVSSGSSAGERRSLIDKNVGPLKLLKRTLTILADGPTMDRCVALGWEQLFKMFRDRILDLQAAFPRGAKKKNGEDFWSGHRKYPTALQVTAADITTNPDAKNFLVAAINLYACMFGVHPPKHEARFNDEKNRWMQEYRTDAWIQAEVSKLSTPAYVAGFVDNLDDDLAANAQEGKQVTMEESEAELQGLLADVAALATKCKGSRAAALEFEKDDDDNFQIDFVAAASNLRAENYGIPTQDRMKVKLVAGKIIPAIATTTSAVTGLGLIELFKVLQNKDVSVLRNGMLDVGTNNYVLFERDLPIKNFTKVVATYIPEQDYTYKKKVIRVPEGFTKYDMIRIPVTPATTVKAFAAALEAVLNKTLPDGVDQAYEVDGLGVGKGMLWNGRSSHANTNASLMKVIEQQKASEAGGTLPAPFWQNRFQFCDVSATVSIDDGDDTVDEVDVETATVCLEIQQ
Kind of assay: Leishmania donovani Ubiquitin Activating Enzyme (LdE1). Format: functional. Particulars: 30 µM.

The target in assay [3] is AMP-activated protein kinase, AMPK (Homo sapiens) (UniProt P54646+O43741+P54619+Q9UGJ0+Q9Y478+Q13131+Q9UGI9). Kind of assay: AMP-dependent Kinase enzyme assay. An in vitro enzyme assay that detects ADP turnover that is directly proportional to AMPK activity. This uses naive AMPK that is activated during the assay with MK-8722. Particulars: 30 µM. Format: functional.
For assay [4], the target named is Sialic acid-binding Ig-like lectin 9 (Homo sapiens) (UniProt Q9Y336). Kind of assay: Hs-Siglec9 ALPHAscreen SOP 20170721. The settings on record: 10 µM.
The next assay has as its system Trypanosoma cruzi. Kind of assay: Trypanosoma cruzi phosphomannomutase and mannose-1-phosphate guanylyltransferase assay. The assay is classed as functional. Particulars: 10 µM.
For assay [5], the target named is T2, Arginase-2, mitochondrial (Homo sapiens) (UniProt P78540).
T2 sequence (whole entry): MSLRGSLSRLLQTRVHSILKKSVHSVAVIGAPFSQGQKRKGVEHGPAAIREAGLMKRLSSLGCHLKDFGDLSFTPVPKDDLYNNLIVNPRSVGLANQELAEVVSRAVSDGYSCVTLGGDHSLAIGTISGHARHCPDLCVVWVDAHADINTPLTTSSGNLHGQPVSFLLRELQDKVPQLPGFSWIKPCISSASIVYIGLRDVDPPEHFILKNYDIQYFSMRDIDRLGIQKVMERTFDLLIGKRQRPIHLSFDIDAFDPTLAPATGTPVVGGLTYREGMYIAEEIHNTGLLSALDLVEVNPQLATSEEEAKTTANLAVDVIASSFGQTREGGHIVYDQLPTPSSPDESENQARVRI
Kind of assay: in vitro enzyme assay to detect the production of urea directly proportional to the activity of Arginase II. Also: in the data most compounds retested in dose-response had high values. Format: functional. The settings on record: 33.3 µM.

The target of assay [6] is T3, Proteasome subunit beta (Trypanosoma cruzi) (UniProt O96673).
T3 sequence (whole entry): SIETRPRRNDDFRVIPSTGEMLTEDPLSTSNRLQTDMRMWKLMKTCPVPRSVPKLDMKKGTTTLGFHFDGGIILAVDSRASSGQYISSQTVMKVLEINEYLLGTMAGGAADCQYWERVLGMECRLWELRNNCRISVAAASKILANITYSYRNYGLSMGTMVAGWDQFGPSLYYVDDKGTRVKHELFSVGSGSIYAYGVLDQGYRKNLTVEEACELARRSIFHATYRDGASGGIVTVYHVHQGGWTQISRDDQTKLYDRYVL
Kind of assay: Trypanosoma cruzi proteasome chymotrypsin-like activity (TcProtChymo) assay. Also: in the data most compounds retested in dose-response had high values. The assay is classed as functional. The settings on record: 9.37 µM.

The species entered for the next assay is Homo sapiens. Kind of assay: To identify inhibition of the IFN signalling (Jak-Stat) pathway via expression of an eGFP reporter gene under the control of an IFN-stimulated response element (ISRE) containing MxA promoter. The assay is classed as functional. The settings on record: 30 µM. In general terms: Reporter assays use an easily measured gene product as a stand-in for the process of interest.

Assay [7] deals with T4, Tyrosyl-tRNA synthetase, putative (Trypanosoma cruzi (strain CL Brener)) (UniProt Q4DSP6).
T4 sequence (whole entry): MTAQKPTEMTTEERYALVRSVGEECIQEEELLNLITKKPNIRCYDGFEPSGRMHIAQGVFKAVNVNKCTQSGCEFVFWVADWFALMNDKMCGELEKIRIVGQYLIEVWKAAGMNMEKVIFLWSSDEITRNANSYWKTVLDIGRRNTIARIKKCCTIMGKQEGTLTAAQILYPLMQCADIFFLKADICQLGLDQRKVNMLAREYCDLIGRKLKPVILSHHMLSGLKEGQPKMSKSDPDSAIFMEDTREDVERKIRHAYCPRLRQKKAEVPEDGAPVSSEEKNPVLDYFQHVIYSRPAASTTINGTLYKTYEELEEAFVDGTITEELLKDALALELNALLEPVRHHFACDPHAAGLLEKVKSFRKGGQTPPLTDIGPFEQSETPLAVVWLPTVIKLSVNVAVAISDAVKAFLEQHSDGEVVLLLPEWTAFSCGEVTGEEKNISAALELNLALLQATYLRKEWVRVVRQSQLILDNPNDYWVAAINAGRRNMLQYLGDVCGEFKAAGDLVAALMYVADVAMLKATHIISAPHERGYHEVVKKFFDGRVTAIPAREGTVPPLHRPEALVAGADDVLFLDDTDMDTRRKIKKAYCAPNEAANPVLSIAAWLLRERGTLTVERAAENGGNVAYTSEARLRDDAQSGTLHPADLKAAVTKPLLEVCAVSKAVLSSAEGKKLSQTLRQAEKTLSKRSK
Kind of assay: Trypanosoma cruzi tyrosyl tRNA synthetase (TcYRS) _High Tyrosine SOP. Also: in the data most compounds retested in dose-response had high values. Format: functional. Particulars: 30 µM.

The target of assay [8] is T4, Tyrosyl-tRNA synthetase, putative (Trypanosoma cruzi (strain CL Brener)). Put plainly: Trypanosoma cruzi tyrosyl tRNA synthetase (TcYRS) SOP. Format: functional. Particulars: 30 µM.
Assay [9] deals with Chromo domain-containing protein 1 (Saccharomyces cerevisiae (strain ATCC 204508 / S288c) (Baker's yeast)) (UniProt P32657). Put plainly: ScCHD-1 Enzyme Inhibition Assay. Also: in the data most compounds retested in dose-response had high values. Format: functional. Particulars: 30 µM.

For some assays here: Results with a measured potency or affinity are listed apart.

Protein translocase subunit SecA (Escherichia coli (strain K12)), sequence (P10408 whole entry): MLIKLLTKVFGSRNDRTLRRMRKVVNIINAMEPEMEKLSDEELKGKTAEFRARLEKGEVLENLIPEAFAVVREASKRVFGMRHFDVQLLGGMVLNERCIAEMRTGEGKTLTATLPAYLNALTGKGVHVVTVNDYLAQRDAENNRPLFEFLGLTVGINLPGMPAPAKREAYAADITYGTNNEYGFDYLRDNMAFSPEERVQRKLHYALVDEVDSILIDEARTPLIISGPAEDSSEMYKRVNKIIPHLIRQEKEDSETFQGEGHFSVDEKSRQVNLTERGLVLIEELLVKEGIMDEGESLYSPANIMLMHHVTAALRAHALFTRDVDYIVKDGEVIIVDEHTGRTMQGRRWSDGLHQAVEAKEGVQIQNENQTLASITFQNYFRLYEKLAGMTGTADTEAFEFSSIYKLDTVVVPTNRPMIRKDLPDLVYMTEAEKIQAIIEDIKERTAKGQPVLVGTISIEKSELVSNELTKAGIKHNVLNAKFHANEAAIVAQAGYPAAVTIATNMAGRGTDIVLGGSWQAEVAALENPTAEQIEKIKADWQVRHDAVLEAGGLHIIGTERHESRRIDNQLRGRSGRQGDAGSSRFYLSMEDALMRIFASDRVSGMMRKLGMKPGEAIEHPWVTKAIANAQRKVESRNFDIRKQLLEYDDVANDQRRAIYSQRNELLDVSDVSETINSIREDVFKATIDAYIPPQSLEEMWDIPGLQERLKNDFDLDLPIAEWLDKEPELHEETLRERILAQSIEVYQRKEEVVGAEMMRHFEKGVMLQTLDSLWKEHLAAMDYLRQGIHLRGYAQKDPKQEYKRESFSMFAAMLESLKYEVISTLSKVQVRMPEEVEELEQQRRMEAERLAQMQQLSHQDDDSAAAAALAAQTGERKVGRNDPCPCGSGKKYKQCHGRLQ
Sialic acid-binding Ig-like lectin 9 (Homo sapiens), sequence (Q9Y336 whole entry): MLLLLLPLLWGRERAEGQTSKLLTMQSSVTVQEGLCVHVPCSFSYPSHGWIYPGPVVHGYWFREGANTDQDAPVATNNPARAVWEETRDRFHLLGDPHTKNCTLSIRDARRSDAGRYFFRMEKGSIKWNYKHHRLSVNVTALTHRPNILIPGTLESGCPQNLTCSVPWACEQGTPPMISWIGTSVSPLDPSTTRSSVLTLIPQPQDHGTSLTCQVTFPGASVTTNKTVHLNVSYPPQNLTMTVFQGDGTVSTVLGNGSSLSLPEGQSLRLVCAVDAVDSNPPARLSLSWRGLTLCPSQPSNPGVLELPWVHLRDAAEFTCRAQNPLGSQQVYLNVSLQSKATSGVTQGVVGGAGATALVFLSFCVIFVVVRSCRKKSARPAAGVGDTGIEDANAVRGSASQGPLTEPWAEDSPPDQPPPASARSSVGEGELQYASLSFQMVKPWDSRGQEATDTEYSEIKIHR
Chromo domain-containing protein 1 (Saccharomyces cerevisiae (strain ATCC 204508 / S288c) (Baker's yeast)), sequence (P32657 whole entry, the tested form may be a part): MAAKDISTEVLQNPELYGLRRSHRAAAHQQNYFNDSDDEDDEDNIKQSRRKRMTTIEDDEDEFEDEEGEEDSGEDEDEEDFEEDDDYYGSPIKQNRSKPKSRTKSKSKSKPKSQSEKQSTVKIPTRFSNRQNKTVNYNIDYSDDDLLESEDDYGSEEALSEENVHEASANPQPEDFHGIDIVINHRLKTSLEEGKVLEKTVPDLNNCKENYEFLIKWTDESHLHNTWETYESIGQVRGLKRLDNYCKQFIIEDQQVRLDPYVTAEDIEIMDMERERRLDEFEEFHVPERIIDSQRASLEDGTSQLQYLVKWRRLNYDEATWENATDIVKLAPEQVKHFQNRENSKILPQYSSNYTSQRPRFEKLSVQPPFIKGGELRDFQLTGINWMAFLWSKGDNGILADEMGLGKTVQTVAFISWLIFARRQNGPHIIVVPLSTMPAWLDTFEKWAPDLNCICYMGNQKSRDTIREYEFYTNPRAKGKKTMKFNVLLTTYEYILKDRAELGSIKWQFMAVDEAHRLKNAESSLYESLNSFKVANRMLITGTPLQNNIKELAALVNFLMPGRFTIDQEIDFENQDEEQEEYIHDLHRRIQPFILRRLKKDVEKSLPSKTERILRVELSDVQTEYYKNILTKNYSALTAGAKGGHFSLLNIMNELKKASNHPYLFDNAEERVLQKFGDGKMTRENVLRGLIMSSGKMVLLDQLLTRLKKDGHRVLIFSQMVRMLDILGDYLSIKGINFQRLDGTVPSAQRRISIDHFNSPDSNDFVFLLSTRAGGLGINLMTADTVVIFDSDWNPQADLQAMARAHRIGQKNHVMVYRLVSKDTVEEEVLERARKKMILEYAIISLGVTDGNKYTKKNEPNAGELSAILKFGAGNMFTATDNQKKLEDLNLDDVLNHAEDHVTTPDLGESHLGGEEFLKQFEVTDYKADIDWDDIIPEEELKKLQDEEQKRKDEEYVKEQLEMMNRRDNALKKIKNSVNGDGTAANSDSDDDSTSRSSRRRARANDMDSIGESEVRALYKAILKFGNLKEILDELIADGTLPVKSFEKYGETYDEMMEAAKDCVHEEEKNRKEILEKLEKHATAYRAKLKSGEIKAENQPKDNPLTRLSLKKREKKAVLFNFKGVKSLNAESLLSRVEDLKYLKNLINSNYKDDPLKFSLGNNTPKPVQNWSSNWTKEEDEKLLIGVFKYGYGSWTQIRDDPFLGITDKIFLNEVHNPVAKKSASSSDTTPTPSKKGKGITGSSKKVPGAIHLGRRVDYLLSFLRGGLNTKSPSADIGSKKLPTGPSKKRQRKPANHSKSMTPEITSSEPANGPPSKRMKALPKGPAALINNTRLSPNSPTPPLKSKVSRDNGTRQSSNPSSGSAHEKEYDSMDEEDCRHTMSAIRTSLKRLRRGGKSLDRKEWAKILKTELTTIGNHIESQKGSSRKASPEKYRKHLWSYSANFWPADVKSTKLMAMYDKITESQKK

Take `CN(C)Cc1nn(C)c2c1CCN(S(=O)(=O)c1cccs1)C2`: the Percent Effect in assay [1] was -0.0797%; in assay [2] it was 13%; in [3] it was 2.64%; in assay [4] it was -2.7%; in the assay with Trypanosoma cruzi, 1.48%; in assay [5], 3.23%. Also, the Percent Effect in assay [6] was 5.57%; in the assay listed under Homo sapiens, 14.8%; in [7], 8.47%; in [8], 8.97%; in [9], -7.57%.
As for `CN1CC(C(=O)NC(C)(C)C)CC1=O` (stereo not given), the Percent Effect is -3.04% in [1]; -5.48% in assay [2]; -0.441% in assay [3]; -0.584% in assay [4]; -0.595% in the assay on Trypanosoma cruzi; -3.59% in assay [5]. In addition, the Percent Effect in assay [6] is 3%; in the assay filed under Homo sapiens, -7.57%; in [7], 2.08%; in assay [8] it was 8.64%; in [9] it was 6.01%.
As to `Cc1csc(N2CCN(C(=O)CCC(=O)c3ccc(C)s3)CC2)n1`, the Percent Effect in assay [1] was -3.76%; in assay [2], 8.11%; in assay [3] it was -7.25%; in assay [4] it was 1.58%; in the assay on Trypanosoma cruzi, 1.79%; in assay [5], -12.4%. For the same molecule, the Percent Effect worked out at 13.5% in assay [6]; 23% in the assay listed under Homo sapiens; 7.39% in assay [7]; 25.9% in [8]; 17.6% in assay [9].
In the case of `CCOc1cc(F)ccc1NS(=O)(=O)c1cc(C)c(C(=O)O)s1`, the Percent Effect in assay [1] was -9.09%; in [2], 8.11%; in assay [3], -10.6%; in assay [4], 28.9%; in the assay on Trypanosoma cruzi, 4.59%; in assay [5], 0.248%. For the same molecule, the Percent Effect was 8.15% in assay [6]; -8.12% in the assay filed under Homo sapiens; -5.38% in assay [7]; -1.24% in assay [8]; -11.4% in assay [9].
On to `O=C([C@@H]1CC[C@@H]2[C@@H](CCN2Cc2cccc(F)c2)O1)N1CCCCO1`, for which the Percent Effect in assay [1] is 3%; in [2], -34.7%; in [3] it was 4.08%; in assay [4], 2.78%; with Trypanosoma cruzi, -3.28%; in assay [5], -52.5%. Also, the Percent Effect was 9.23% in assay [6]; 16.6% in the assay filed under Homo sapiens; 2.08% in assay [7]; 22.5% in assay [8]; -4.83% in assay [9].
`Cc1nnc(CN2CCC(N(C)Cc3nnc(C4CC4)n3C)C2)o1` (stereo not given): the Percent Effect in [1] was -3.08%; in assay [2], 16.2%; in assay [3], -9.74%; in assay [4], -7.84%; in the assay with Trypanosoma cruzi, -6.32%; in assay [5], -1.2%. The Percent Effect is 5.04% in assay [6]; 20.7% in the assay filed under Homo sapiens; 4.43% in assay [7]; 11.1% in assay [8]; -4.72% in assay [9].
For the molecule `Cc1c(NC(=O)NCC(C)N2CCOCC2)cccc1OC(F)F` (stereo not given), the Percent Effect is -4.46% in assay [1]; 8.11% in assay [2]; 0.188% in assay [3]; 0.607% in [4]; 0.391% in the assay on Trypanosoma cruzi; 2.5% in [5]. The Percent Effect was 8.03% in [6]; -7.17% in the assay filed under Homo sapiens; 14.8% in [7]; -3.66% in [8]; -5.4% in assay [9].
Turning to `CCC(CNC(=O)Nc1cnn(CC)c1)N1CCCC1` (stereo not given), the Percent Effect is 0.765% in [1]; 17.7% in [2]; -9.29% in [3]; -3.26% in [4]; -6.33% with Trypanosoma cruzi; 3.04% in assay [5]. The Percent Effect in assay [6] was 8.27%; in the assay filed under Homo sapiens, 8.67%; in [7], 3.45%; in assay [8], 16.5%; in [9] it was -5.82%.
For the molecule `Cc1ncsc1CN1C[C@H](C(=O)N2CCCO2)[C@@H]2CCO[C@@H]2C1`, the Percent Effect in assay [1] is -2.57%; in [2], -8.22%; in [3], -4.3%; in [4] it was 10.2%; in the assay on Trypanosoma cruzi it was 7.74%; in assay [5], -7.58%. The Percent Effect in assay [6] is 16.5%; in the assay filed under Homo sapiens, -2.42%; in assay [7], 5.21%; in [8], 3.7%; in assay [9] it was -1.86%.
Turning to `O=C(CSCC1CC1)N1CCCC(c2nccn2Cc2ccncc2)C1` (stereo not given), the Percent Effect in [1] is -2.74%; in [2], 15.3%; in assay [3], -12.9%; in assay [4], 10.9%; with Trypanosoma cruzi, 2.62%; in assay [5], 2.65%. In addition, the Percent Effect in assay [6] was 7.37%; in the assay filed under Homo sapiens it was -2.75%; in assay [7] it was 3.16%; in assay [8], 10.3%; in assay [9], -2.97%.
